Key:
[1] = biological target: Calcium/calmodulin-dependent protein kinase type 1 (Homo sapiens) (UniProt Q14012); conditions: at 1 µM
[2] = biological target: Calcium/calmodulin-dependent protein kinase type 1 (Homo sapiens) (UniProt Q14012); conditions: at 10 µM
[3] = biological target: Calcium/calmodulin-dependent protein kinase type II subunit beta (Homo sapiens) (UniProt Q13554); conditions: at 1 µM
[4] = biological target: Calcium/calmodulin-dependent protein kinase type II subunit beta (Homo sapiens) (UniProt Q13554); conditions: at 10 µM
[5] = biological target: Calcium/calmodulin-dependent protein kinase type II subunit gamma (Homo sapiens) (UniProt Q13555); conditions: at 1 µM
Sequence of Calcium/calmodulin-dependent protein kinase type II subunit gamma (Homo sapiens) (Q13555 whole entry): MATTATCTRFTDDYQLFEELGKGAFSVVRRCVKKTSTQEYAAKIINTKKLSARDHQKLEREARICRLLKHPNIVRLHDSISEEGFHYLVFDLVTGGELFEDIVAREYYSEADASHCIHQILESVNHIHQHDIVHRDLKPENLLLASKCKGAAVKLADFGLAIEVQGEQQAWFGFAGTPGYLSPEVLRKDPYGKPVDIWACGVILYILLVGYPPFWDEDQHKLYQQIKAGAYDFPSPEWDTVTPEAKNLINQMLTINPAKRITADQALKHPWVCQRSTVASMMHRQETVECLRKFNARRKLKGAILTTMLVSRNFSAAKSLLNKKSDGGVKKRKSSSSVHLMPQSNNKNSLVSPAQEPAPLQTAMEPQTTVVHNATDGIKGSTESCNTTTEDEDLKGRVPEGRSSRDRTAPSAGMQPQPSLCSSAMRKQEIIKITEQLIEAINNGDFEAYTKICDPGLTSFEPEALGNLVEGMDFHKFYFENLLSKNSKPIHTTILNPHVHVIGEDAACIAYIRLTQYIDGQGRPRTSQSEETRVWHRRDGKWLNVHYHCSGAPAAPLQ

[6] = biological target: Calcium/calmodulin-dependent protein kinase type II subunit gamma (Homo sapiens) (UniProt Q13555); conditions: at 10 µM
[7] = biological target: Calcium/calmodulin-dependent protein kinase type II subunit delta (Homo sapiens) (UniProt Q13557); conditions: at 1 µM
Sequence of Calcium/calmodulin-dependent protein kinase type II subunit delta (Homo sapiens) (Q13557 whole entry): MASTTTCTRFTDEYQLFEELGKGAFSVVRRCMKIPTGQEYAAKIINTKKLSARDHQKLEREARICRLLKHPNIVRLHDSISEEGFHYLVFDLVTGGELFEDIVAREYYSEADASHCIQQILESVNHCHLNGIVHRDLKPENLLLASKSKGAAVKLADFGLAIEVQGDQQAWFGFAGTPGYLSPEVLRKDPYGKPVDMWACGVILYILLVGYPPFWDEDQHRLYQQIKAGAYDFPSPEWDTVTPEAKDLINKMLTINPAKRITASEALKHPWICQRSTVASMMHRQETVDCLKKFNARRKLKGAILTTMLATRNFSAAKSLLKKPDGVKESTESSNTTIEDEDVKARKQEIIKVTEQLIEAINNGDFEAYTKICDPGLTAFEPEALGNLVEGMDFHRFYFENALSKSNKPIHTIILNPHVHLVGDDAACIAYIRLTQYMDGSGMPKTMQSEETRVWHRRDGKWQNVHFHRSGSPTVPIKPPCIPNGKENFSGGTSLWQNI

[8] = biological target: Calcium/calmodulin-dependent protein kinase type II subunit delta (Homo sapiens) (UniProt Q13557); conditions: at 10 µM
[9] = biological target: T1, Calcium/calmodulin-dependent protein kinase type IV (Homo sapiens) (UniProt Q16566); conditions: at 1 µM
T1 sequence (whole entry): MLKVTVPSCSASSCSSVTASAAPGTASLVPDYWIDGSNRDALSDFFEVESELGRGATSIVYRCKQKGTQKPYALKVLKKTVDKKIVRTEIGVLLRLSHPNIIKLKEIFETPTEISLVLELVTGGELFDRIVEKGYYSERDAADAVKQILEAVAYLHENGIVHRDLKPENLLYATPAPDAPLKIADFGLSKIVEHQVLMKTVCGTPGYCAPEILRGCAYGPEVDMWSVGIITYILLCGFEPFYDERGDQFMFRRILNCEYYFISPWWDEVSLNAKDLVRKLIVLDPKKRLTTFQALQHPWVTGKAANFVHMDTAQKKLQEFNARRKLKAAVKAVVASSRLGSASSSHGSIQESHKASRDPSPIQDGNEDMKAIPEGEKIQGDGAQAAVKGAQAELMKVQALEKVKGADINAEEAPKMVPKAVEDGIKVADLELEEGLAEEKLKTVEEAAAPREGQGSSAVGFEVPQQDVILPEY

[10] = biological target: T1, Calcium/calmodulin-dependent protein kinase type IV (Homo sapiens); conditions: at 10 µM
[11] = biological target: Death-associated protein kinase 1 (Homo sapiens) (UniProt P53355); conditions: at 1 µM
Sequence of Death-associated protein kinase 1 (Homo sapiens) (P53355 whole entry, looked up): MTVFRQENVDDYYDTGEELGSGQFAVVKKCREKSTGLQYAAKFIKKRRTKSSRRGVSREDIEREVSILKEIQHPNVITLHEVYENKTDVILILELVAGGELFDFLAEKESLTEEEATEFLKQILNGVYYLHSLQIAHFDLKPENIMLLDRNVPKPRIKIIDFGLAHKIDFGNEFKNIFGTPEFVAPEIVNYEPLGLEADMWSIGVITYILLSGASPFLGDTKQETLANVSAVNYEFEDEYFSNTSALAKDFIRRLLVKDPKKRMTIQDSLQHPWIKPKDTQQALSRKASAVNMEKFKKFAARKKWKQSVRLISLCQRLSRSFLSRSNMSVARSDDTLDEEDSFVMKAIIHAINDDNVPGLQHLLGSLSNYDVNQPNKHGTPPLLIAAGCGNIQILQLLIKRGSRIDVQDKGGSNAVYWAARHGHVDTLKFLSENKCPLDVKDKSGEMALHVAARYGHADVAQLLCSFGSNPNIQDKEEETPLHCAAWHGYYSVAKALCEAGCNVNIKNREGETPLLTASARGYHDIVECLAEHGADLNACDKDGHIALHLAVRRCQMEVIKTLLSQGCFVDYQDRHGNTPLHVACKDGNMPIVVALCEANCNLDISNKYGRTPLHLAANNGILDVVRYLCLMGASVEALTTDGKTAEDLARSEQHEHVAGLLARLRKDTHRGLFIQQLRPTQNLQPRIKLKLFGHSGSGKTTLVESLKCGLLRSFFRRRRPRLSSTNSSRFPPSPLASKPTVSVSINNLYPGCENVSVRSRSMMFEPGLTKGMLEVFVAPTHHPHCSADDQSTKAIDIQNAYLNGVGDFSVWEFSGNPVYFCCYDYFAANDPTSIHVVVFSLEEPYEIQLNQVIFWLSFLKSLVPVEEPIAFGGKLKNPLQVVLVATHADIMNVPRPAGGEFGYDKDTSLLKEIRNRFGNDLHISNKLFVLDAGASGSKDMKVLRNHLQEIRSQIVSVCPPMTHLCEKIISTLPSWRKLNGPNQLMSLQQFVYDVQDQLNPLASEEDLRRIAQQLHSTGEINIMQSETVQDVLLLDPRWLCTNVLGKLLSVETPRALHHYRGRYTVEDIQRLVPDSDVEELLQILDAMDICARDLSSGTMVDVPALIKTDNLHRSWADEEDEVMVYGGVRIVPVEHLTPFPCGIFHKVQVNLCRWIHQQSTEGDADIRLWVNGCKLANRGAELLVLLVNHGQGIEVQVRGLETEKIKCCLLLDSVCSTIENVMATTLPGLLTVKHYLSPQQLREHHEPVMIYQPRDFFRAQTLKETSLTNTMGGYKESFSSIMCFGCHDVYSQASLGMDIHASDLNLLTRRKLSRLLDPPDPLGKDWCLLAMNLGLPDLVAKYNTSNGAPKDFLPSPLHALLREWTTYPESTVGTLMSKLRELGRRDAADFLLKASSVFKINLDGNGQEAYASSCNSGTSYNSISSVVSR

[12] = biological target: Death-associated protein kinase 1 (Homo sapiens) (UniProt P53355); conditions: at 10 µM
[13] = biological target: Death-associated protein kinase 2 (Homo sapiens) (UniProt Q9UIK4); conditions: at 1 µM
Sequence of Death-associated protein kinase 2 (Homo sapiens) (Q9UIK4 whole entry, looked up): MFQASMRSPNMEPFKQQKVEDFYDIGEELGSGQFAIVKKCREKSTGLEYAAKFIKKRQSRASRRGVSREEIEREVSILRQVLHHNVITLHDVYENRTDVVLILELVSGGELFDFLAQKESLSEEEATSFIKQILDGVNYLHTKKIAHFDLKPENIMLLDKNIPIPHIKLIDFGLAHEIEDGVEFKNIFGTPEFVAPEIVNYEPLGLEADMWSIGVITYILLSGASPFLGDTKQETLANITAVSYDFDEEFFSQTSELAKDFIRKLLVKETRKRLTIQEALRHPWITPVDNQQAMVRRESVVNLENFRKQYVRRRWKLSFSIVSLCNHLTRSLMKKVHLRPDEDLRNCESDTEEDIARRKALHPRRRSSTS

[14] = biological target: Death-associated protein kinase 2 (Homo sapiens) (UniProt Q9UIK4); conditions: at 10 µM
[15] = biological target: T2, Serine/threonine-protein kinase DCLK2 (Homo sapiens) (UniProt Q8N568); conditions: at 1 µM
T2 sequence (whole entry): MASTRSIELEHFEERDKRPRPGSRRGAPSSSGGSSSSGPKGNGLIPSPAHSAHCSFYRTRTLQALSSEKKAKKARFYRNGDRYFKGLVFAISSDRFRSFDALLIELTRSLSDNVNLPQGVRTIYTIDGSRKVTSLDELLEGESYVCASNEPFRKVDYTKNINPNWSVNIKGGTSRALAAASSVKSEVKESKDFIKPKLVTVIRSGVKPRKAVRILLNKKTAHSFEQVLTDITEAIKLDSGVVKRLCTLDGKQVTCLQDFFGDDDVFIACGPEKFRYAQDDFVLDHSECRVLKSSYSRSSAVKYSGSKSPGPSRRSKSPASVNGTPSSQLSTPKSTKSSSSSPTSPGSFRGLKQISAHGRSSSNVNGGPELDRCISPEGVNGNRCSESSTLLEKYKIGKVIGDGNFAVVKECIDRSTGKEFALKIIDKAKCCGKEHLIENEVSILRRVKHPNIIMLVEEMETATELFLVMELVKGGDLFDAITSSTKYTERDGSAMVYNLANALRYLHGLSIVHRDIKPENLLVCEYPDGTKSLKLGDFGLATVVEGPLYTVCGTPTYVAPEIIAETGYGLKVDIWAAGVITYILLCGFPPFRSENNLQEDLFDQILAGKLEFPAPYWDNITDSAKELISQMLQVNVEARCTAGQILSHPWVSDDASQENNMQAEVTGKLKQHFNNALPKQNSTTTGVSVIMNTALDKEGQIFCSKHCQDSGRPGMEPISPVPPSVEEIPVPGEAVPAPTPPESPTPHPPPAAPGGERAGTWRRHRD

[16] = biological target: T2, Serine/threonine-protein kinase DCLK2 (Homo sapiens); conditions: at 10 µM
[17] = biological target: T3, Discoidin domain-containing receptor 2 (Homo sapiens) (UniProt Q16832); conditions: at 1 µM
T3 sequence (whole entry): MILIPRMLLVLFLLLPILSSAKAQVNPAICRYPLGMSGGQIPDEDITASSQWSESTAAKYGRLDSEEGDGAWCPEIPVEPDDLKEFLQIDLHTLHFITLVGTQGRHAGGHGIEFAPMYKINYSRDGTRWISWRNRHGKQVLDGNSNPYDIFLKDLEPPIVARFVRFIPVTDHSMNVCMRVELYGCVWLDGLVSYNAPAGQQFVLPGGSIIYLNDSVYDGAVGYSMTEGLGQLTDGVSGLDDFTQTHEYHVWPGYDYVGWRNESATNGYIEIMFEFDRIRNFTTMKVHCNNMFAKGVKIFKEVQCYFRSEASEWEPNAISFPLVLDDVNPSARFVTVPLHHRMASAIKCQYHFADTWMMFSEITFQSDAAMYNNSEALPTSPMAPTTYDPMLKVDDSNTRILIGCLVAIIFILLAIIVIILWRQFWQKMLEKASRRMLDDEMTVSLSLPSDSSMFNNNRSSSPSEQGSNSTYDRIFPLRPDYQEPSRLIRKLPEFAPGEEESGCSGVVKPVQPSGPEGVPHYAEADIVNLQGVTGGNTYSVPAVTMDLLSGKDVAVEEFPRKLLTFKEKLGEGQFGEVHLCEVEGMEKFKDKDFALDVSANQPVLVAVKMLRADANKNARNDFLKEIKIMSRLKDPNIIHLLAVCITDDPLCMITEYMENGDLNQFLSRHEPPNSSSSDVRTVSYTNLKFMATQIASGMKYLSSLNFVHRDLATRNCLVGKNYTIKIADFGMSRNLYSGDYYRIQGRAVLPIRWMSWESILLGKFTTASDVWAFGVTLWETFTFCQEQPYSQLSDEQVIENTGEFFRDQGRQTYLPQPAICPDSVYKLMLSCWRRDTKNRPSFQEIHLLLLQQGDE

[18] = biological target: T3, Discoidin domain-containing receptor 2 (Homo sapiens); conditions: at 10 µM
[19] = biological target: T4, Myotonin-protein kinase (Homo sapiens) (UniProt Q09013); conditions: at 1 µM
T4 sequence (whole entry): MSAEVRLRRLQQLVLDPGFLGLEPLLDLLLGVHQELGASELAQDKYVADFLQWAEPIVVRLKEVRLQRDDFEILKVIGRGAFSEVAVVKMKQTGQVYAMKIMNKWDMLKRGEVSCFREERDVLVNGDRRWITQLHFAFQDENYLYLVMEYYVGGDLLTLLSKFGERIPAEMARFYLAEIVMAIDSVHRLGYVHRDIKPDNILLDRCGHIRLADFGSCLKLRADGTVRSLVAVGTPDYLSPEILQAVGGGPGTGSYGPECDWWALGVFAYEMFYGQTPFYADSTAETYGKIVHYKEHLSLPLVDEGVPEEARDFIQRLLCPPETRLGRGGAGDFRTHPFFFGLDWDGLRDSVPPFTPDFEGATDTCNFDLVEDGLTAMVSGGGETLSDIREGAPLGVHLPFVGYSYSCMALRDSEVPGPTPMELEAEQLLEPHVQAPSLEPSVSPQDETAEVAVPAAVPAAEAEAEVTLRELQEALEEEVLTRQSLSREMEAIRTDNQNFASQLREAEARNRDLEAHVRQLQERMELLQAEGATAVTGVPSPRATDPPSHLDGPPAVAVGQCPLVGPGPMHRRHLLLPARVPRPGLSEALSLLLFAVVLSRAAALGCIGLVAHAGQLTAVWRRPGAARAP

[20] = biological target: T4, Myotonin-protein kinase (Homo sapiens); conditions: at 10 µM

Sequence of Calcium/calmodulin-dependent protein kinase type II subunit beta (Homo sapiens) (Q13554 whole entry): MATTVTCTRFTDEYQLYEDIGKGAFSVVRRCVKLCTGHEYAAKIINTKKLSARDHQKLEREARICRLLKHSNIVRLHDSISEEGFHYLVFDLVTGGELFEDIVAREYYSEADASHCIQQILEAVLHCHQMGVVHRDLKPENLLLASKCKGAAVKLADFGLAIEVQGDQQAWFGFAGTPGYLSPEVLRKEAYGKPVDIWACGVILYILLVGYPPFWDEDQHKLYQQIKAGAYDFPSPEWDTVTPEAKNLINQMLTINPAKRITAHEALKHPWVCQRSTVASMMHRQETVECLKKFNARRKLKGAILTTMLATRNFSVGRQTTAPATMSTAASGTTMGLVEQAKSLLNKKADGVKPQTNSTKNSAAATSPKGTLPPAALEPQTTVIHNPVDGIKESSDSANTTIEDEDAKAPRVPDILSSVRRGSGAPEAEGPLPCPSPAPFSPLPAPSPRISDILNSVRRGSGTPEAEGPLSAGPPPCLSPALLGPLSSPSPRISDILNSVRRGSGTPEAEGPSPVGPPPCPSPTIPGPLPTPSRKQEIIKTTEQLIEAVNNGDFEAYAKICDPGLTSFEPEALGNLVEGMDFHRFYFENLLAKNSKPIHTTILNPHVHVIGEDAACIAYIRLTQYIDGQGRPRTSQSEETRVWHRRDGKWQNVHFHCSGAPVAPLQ
Sequence of Calcium/calmodulin-dependent protein kinase type 1 (Homo sapiens) (Q14012 whole entry, looked up): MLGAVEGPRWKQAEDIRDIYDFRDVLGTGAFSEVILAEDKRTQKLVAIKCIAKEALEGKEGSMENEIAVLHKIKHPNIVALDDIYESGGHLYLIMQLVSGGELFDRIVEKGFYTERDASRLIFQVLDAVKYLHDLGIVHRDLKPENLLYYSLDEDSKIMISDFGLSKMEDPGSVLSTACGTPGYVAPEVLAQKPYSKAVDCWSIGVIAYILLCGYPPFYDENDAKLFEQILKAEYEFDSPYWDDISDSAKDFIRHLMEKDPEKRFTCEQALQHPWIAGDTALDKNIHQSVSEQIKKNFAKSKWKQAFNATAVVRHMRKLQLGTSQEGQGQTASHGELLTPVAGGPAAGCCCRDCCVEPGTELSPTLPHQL

C[S+]([O-])c1ccc(-c2nc(-c3ccc(F)cc3)c(-c3ccncc3)[nH]2)cc1 (configuration not stated)
residual activity [1]: 115% | residual activity [2]: 99% | residual activity [3]: 114% | residual activity [4]: 98% | residual activity [5]: 103% | residual activity [6]: 100% | residual activity [7]: 108% | residual activity [8]: 89% | residual activity [9]: 113% | residual activity [10]: 98% | residual activity [11]: 85% | residual activity [12]: 84% | residual activity [13]: 90% | residual activity [14]: 103% | residual activity [15]: 132% | residual activity [16]: 111% | residual activity [17]: 94% | residual activity [18]: 46% | residual activity [19]: 122% | residual activity [20]: 102%

COc1cc(OC)c(/C=C2\C(=O)Nc3ccccc32)c(OC)c1
residual activity [1]: 96% | residual activity [2]: 82% | residual activity [3]: 102% | residual activity [4]: 76% | residual activity [5]: 105% | residual activity [6]: 96% | residual activity [7]: 107% | residual activity [8]: 89% | residual activity [10]: 101% | residual activity [11]: 84% | residual activity [12]: 81% | residual activity [13]: 100% | residual activity [14]: 95% | residual activity [17]: 97% | residual activity [18]: 90%

CN[C@@H]1C[C@H]2O[C@@](C)([C@@H]1OC)n1c3ccccc3c3c4c(c5c6ccccc6n2c5c31)C(=O)NC4
residual activity [4]: 0%

O=C1Nc2cc(Br)ccc2/C1=C1/Nc2ccccc2/C1=N\O
residual activity [11]: 80%

COc1ccc(CNc2nc(N(CCO)CCO)nc3c2ncn3C(C)C)cc1
residual activity [11]: 93%

CC(C)[C@H](CO)Nc1nc(Nc2cccc(Cl)c2)c2ncn(C(C)C)c2n1
residual activity [1]: 93% | residual activity [2]: 78% | residual activity [3]: 95% | residual activity [4]: 68% | residual activity [5]: 100% | residual activity [6]: 42% | residual activity [7]: 99% | residual activity [8]: 46% | residual activity [10]: 60% | residual activity [11]: 87% | residual activity [15]: 128% | residual activity [16]: 139% | residual activity [17]: 91% | residual activity [18]: 92% | residual activity [19]: 98% | residual activity [20]: 89%

CC(C)[C@H](CO)Nc1nc(Nc2cc(N)cc(Cl)c2)c2ncn(C(C)C)c2n1
residual activity [11]: 92%

N/C(=N\[N+](=O)[O-])N/N=C\c1ccc(-c2cccc([N+](=O)[O-])c2)o1
residual activity [1]: 93% | residual activity [2]: 49% | residual activity [3]: 92% | residual activity [4]: 76% | residual activity [5]: 91% | residual activity [6]: 53% | residual activity [11]: 93% | residual activity [12]: 89% | residual activity [17]: 100% | residual activity [18]: 99% | residual activity [19]: 98% | residual activity [20]: 84%

Reference: ChEMBL document CHEMBL2218924, “A broad activity screen in support of a chemogenomic map for kinase signalling research and drug discovery” (Biochem J, 2013)
